Source: PubChem BioAssay (NCATS)
Inconclusive results are not listed. A call without a number means that no potency is given here. Unmarked numbers belong to inactive results. The source made the active and inactive calls. Calls come from the whole dose curve; as a rule, active = well fitted curve in the direction sought with a large enough effect; inconclusive = small, poorly fitted or top-dose-only effect, or another doubt; inactive = no such curve, though single readings can be large; an effect the other way counts as inactive or inconclusive.

Columns and labels:
[1] = target: Tyrosyl-DNA phosphodiesterase 1 (Homo sapiens) (UniProt Q9NUW8); assay: Confirmation Assay for Inhibitors of Tyrosyl-DNA Phosphodiesterase (TDP1) (AID 489007); conditions: recombinant human TDP1 enzymatic activity, dose-response; note: nearly all actives have a fitted effect of over 40% in size
Procedure, shortened: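 Compounds are preincubated 15 min at room temperature with 1 nM recombinant human Tdp1. The reaction starts on adding 15 nM FITC-phosphotyrosine DNA substrate, runs 5 min, and is detected by AlphaScreen beads after 10 min.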

[2] = target: Tumor susceptibility gene 101 protein (Homo sapiens) (UniProt Q99816); assay: qHTS Assay for Iinhibitors of HIV-1 Budding by Blocking the Interaction of PTAP/TSG101: Hit Validation (AID 651600); conditions: PTAP peptide/TSG101 UEV interaction, biochemical assay; series mostly up to 57.5 µM; note: nearly all actives have a fitted effect of over 70% in size
Procedure, shortened: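 Tsg101 binding domain 10 uM + FITC-PTAP peptide 50 nM (final), 10 mM HEPES pH 7.5/0.15 M NaCl/0.01% Tween 20/3 mM EDTA/0.1 mM TCEP; 20 min RT; FP read, FITC filters.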

[3] = target: Rap guanine nucleotide exchange factor 4 (Homo sapiens) (UniProt Q8WZA2); assay: Confirmatory qHTS for antagonist of cAMP-regulated guanine nucleotide exchange factor 4 (EPAC2) (AID 1645885); conditions: EPAC2 Rap1B-BODIPY-GDP exchange fluorescence, biochemical; series mostly up to 12.7 µM; note: nearly all actives have a fitted effect of over 25% in size
[4] = target: Rap guanine nucleotide exchange factor 3 (Homo sapiens) (UniProt O95398); assay: Counterscreen qHTS for antagonist of cAMP-regulated guanine nucleotide exchange factor 3 (EPAC1) (AID 1645888); conditions: Rap1B-BODIPY-GDP nucleotide exchange, fluorescence; series mostly up to 154 µM;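 for activity change, negative = inhibition: fluorescence loss as bound BODIPY-GDP is released from Rap1B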
Procedure, shortened: (§1)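 Rap1B-BODIPY-GDP 250 nM + GDP 50 uM; cpds 7-pt, final 9.74 nM–152 uM (activator mode) or from 7.32 nM upwards (inhibitor mode); RT; FI 480/540 nm at 5 and 30 min, then ± cAMP, reread.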

[5] = target: Rap guanine nucleotide exchange factor 4 (Homo sapiens) (UniProt Q8WZA2); assay: Confirmatory qHTS for agonist of cAMP-regulated guanine nucleotide exchange factor 4 (EPAC2) (AID 1645884); conditions: EPAC2 GEF activity, Rap1B-BODIPY-GDP fluorescence; series mostly up to 154 µM;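 note: nucleotide exchange releases bodipy-GDP from Rap1 and this lowers its fluorescence; nearly all actives have a fitted effect of over 65% in size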
[6] = target: Rap guanine nucleotide exchange factor 3 (Homo sapiens) (UniProt O95398); assay: Counterscreen qHTS for agonist of cAMP-regulated guanine nucleotide exchange factor 3 (EPAC1) (AID 1645889); conditions: EPAC1 Rap1B-BODIPY-GDP exchange, fluorescence; series mostly up to 154 µM; note: nearly all actives have a fitted effect of over 40% in size
Procedure, shortened: as §1
Potency is the fitted concentration of half-maximal effect.

Sequence of Rap guanine nucleotide exchange factor 3 (Homo sapiens) (O95398 whole entry, looked up): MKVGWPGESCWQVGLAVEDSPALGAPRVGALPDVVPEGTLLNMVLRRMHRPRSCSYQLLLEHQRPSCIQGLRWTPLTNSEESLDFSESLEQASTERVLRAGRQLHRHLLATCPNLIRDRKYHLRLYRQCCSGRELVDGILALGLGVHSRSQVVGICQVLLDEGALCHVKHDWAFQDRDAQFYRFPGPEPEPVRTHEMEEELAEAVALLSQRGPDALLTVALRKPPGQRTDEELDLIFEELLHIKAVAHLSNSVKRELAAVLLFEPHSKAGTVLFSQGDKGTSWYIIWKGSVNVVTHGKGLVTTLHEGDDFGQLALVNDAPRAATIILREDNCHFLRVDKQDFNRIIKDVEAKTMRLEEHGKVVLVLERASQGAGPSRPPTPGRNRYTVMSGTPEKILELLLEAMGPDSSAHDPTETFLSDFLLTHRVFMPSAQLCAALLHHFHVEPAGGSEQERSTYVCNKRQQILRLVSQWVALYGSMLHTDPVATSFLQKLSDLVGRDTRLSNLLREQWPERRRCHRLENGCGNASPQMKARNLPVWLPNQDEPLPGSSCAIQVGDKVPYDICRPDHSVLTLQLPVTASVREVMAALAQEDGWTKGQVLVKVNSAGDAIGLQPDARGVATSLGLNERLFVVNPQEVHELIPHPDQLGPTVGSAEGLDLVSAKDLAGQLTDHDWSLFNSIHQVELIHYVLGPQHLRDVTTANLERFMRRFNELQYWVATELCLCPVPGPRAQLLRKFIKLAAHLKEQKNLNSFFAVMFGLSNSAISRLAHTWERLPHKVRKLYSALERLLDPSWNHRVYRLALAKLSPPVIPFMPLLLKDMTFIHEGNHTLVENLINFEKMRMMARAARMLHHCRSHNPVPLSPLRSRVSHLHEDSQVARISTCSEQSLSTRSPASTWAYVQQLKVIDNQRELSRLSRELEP
Sequence of Tumor susceptibility gene 101 protein (Homo sapiens) (Q99816 whole entry, looked up, the tested form may be a part): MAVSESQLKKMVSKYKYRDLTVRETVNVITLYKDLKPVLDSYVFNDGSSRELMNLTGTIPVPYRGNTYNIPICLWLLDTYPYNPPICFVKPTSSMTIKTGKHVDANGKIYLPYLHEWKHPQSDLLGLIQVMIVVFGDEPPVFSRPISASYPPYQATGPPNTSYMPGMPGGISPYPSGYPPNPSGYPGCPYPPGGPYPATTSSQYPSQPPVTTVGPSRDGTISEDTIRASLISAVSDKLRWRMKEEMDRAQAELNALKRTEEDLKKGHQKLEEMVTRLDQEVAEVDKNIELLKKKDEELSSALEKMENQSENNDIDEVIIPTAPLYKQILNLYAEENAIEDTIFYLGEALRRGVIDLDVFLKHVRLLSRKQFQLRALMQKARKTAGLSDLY
Sequence of Rap guanine nucleotide exchange factor 4 (Homo sapiens) (Q8WZA2 whole entry, looked up): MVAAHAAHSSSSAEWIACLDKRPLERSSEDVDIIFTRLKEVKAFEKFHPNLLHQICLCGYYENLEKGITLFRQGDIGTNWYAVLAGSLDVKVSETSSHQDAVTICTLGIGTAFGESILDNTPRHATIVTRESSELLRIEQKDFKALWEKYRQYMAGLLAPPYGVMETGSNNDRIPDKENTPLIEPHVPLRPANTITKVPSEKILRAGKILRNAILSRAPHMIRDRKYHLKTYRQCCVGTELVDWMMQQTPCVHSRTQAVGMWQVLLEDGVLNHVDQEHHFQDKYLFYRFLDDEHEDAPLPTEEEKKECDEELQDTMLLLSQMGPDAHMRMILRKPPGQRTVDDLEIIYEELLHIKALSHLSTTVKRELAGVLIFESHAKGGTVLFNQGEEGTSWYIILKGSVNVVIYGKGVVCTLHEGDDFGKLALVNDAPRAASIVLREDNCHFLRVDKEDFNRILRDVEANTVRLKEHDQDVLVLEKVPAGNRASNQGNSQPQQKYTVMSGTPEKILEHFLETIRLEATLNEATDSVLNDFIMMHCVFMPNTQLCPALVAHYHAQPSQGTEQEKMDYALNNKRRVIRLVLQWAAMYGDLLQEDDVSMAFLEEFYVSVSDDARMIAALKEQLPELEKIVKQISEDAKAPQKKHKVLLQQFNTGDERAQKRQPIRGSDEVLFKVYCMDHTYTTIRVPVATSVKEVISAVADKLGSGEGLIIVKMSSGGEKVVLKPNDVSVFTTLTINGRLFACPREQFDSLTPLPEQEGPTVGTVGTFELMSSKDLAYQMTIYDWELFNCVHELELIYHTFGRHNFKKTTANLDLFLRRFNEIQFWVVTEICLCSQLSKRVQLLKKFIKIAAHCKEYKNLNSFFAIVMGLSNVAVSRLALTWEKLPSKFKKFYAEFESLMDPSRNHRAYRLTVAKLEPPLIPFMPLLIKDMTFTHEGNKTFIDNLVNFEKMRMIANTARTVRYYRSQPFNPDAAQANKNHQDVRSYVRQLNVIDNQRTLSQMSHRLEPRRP
Sequence of Tyrosyl-DNA phosphodiesterase 1 (Homo sapiens) (Q9NUW8 whole entry, looked up): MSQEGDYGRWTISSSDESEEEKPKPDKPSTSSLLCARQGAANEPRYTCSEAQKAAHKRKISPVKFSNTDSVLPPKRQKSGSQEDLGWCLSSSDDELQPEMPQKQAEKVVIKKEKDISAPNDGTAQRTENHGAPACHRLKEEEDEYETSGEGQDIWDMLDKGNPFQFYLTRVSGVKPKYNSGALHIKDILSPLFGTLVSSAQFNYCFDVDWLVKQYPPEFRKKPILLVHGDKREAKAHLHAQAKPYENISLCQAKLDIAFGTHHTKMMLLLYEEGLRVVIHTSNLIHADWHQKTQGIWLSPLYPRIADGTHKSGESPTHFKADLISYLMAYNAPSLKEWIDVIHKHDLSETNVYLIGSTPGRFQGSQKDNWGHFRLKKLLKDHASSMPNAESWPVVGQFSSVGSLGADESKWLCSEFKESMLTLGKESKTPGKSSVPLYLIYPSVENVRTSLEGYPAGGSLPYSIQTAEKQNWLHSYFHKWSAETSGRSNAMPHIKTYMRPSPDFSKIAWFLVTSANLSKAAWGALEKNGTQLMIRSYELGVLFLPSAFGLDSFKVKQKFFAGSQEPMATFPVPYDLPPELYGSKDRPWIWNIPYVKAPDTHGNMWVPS

O=C(O)c1ccc(Nc2nc(-c3cc4ccccc4oc3=O)cs2)cc1O
Potency [1]: 63.1 µM (active)

CC(=O)N1CCc2nc3sc(C(=O)c4ccc(F)cc4)c(N)c3c(C(F)(F)F)c2C1
Potency [2]: inactive

Cc1cc2nc3c(=O)n(Cc4ccccc4)c(=O)[nH]c3nc2cc1N
Potency [2]: 3.66 µM (active)

COc1cccc(CNc2cccc3cccnc23)c1O
Potency [3]: inactive
Potency [4]: inactive

COc1ccc2sc(N(Cc3cccnc3)C(=O)c3ccco3)nc2c1
Potency [3]: inactive

S=C(Nc1ccc2nsnc2c1)NC1CCCCC1
Potency [3]: inactive
Potency [4]: inactive

OCc1ccc(-c2ccccc2)c(-c2ccccc2)c1
Potency [3]: inactive
Potency [4]: inactive

CCN(CC)CCCC(C)n1c2nc(=O)[nH]c(=O)c-2nc2cc(Cl)ccc21 (configuration not stated)
Potency [5]: 100 µM (active)
Potency [6]: 63.1 µM (active)

CC1CCCN(C(=O)c2ccc(-c3ccccc3Cl)o2)C1 (configuration not stated)
Potency [3]: inactive
Potency [4]: inactive

Oc1ccc(Cl)cc1CNc1cccc2cccnc12
Potency [3]: inactive
Potency [4]: inactive

CCOC(=O)c1ccc(/C=C2/C=C(c3ccccc3)N(c3ccc(Cl)c(C(=O)O)c3)C2=O)cc1
Potency [5]: 100 µM (active)
Potency [4]: inactive

COC(=O)c1ccc(COc2ccc(/C=C(\C#N)c3nc4ccccc4[nH]3)cc2OC)o1
Potency [3]: inactive
Potency [4]: inactive

O/N=C(/c1ccc(F)cc1)C1CC1c1c(F)cccc1Cl (configuration not stated)
Potency [3]: inactive
Potency [4]: inactive

CCOc1ccccc1CN(CCc1ccc2c(c1)OCO2)Cc1ccccn1
activation [5]: 11.2% [at 17.1 µM, percent relative to cAMP agonist control]
activity change, negative = inhibition [4]: 2.25% [at 30.8 µM]

O=C(N/N=C/c1ccc(OC(=O)c2ccccc2Cl)cc1)c1cc(O)cc(O)c1
Potency [3]: inactive
Potency [4]: inactive

COCCn1c(-c2ccc(OC)cc2)c(-c2ccc(OC)cc2)oc1=O
Potency [3]: inactive
Potency [4]: inactive

CC(NC1=CC(=O)c2cccnc2C1=O)C(O)c1ccccc1 (configuration not stated)
Potency [3]: inactive
Potency [4]: inactive

N#Cc1ccc(CSc2nc(N)cc(N)n2)cc1
Potency [5]: 112 µM (active)
Potency [4]: inactive
Potency [6]: inactive

COc1ccc(O)c(C(c2c(C)[nH][nH]c2=O)c2c(C)[nH][nH]c2=O)c1
Potency [3]: 75.7 µM (active)
Potency [4]: inactive

O=S(=O)(c1ccc2[nH]c3c(c2c1)CCCC3)N1CCCCC1
Potency [3]: inactive
Potency [4]: inactive

Cc1cccc(C)c1NC(=O)CN1C(=O)S/C(=C\c2cccn2-c2cccc(C(=O)O)c2)C1=O
Potency [5]: 100 µM (active)
Potency [4]: inactive
Potency [6]: inactive

CCOC(=O)[C@H]1[C@H]2COc3ccc(C)cc3[C@@H]2N2C(=O)c3ccc(C)cc3NC(=O)[C@@]12C
Potency [5]: 112 µM (active)
Potency [4]: inactive

COC(=O)C(C)Sc1nc2ccsc2c(=O)n1Cc1ccccc1 (configuration not stated)
Potency [3]: 26.9 µM (active)
Potency [4]: inactive

Cn1cc(-c2cnc3c(NC=O)cc(-c4cccc(C(F)(F)F)c4)cn23)cn1
Potency [3]: inactive
Potency [4]: inactive

Cc1c(CCC(=O)O)c(=O)oc2c(C)c3occ(-c4ccc(Br)cc4)c3cc12
Potency [3]: inactive
Potency [4]: inactive
Potency [6]: inactive

C=Cc1ccc(CC2(C)C(=O)Nc3ccc(-c4cccnc4)cc32)cc1 (configuration not stated)
Potency [3]: inactive
Potency [4]: inactive

CC(=O)OCCn1c2nc(=O)[nH]c(=O)c-2nc2cc(C)c(C)cc21
Potency [2]: 0.919 µM (active)
Potency [5]: 100 µM (active)
Potency [4]: 100 µM (active)

CCN(CC)C1=CC2=CC(=C(C#N)C#N)CCC2CC1 (configuration not stated)
Potency [2]: inactive
Potency [5]: 112 µM (active)
Potency [4]: inactive
Potency [6]: 25.1 µM (active)

COc1cccc(C2=NN(C(=O)c3ccco3)C(c3ccco3)C2)c1 (configuration not stated)
Potency [3]: inactive
Potency [4]: inactive
Potency [6]: inactive

CN(C)/C=C1\C=C2C(=O)c3ccccc3N2C1=O
Potency [5]: 5.01 µM (active)
Potency [6]: 10 µM (active)

CCCCN(C)C1=CC2=CC(=C(C#N)C#N)CCC2CC1 (configuration not stated)
Potency [2]: inactive
Potency [5]: 126 µM (active)
Potency [6]: 39.8 µM (active)

COc1cccc(Cn2c(=O)c3ccccc3n3nc(C)cc23)c1
Potency [3]: inactive
Potency [4]: inactive

O=C(c1cc(Cl)ccc1Cl)N1CCc2ccccc21
Potency [3]: 33.8 µM (active)
Potency [4]: inactive

Nc1ccc(CSc2ccc(Cl)cc2)c(Cl)c1
Potency [3]: 21.3 µM (active)
Potency [4]: inactive
